Hits are enriched below; roughly 4.6% of the tested compounds scored in any of these assays.
TRHR PAM: qHTS for Small Molecule Agonists and Allosteric Enhancers of Human TRH Receptor: Primary Screen for Enhancers. TRHR cells, fluo-8 calcium fluorescence, EC20 TRH enhancement. enhancement, % at 2 µM. actives 0.66% (n = 360,000). AID 493056, 2011; in the data active = enhancement above about 30%; also: 0% is about no effect
Target sequence (P34981 whole entry, looked up): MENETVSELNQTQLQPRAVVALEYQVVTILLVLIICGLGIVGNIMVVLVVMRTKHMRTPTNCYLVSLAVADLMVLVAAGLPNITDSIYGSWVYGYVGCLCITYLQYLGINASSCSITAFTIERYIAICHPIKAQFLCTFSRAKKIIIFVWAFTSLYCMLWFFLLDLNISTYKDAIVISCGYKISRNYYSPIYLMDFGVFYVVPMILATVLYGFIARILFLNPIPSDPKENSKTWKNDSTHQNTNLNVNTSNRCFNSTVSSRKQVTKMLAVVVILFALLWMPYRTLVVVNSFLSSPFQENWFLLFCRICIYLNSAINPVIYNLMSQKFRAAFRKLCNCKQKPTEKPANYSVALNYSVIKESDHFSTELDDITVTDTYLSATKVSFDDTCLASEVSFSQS
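Enhancer read-out: after compound pinning and an initial kinetic agonist-mode read, an EC20 of TRH (10 nM final) was injected and fluo-8 calcium signal (Ex 480/Em 530) followed at 1 s/cycle for 100 cycles in TRHR-expressing cells.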
D1 ag: Allosteric Agonists of the Human D1 Dopamine Receptor: qHTS; actives 1% (n = 360,000); HEK293 T-REx D1 cells, calcium flux, agonist mode; AID 504660, 2011; activation, % at 2 µM; also: 0% is about no effect
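Inducible HEK293 T-REx D1 cells, force-coupled to calcium signalling, were plated at 4000 cells/well with tetracycline and held overnight at 30 C. After no-wash calcium dye loading, compound-evoked calcium rise over 180 s flagged agonists.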
D1 antag: Antagonist of Human D 1 Dopamine Receptor: qHTS | D(1A) dopamine receptor (Homo sapiens), P21728 | HEK293 TREx D1 cells, calcium flux, dopamine EC80; stronger effect = lower value | activity change, negative = inhibition, % at 10 µM | actives 3.2% (n = 360,000); in the data active = activity change below about -30%; also: % is scaled to controls: 0 for no effect and ±100 for the full control effect
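Tetracycline-induced HEK293 T-REx cells with force-coupled D1 receptor were loaded with a no-wash calcium dye. Compound was added after a 10 s baseline and read kinetically for 180 s; EC80 dopamine was then added and calcium flux followed another 180 s.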
TRHR ag: qHTS for Small Molecule Agonists and Allosteric Enhancers of Human TRH Receptor: Primary Screen for Agonists; actives 0.18% (n = 360,000); TRHR cells, calcium flux fluo-8, FDSS agonist mode; Thyrotropin-releasing hormone receptor (Homo sapiens), P34981; activation, % at 2 µM; also: 0% is about no effect
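TRHR-expressing cells loaded with fluo-8 calcium dye; 23 nL library compound pin-transferred, kinetic FDSS fluorescence (Ex 480/Em 530) recorded about 180 s for agonist-induced calcium release, before a 10 nM TRH EC20 addition for potentiator mode.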
D1 PAM: Potentiators of Human D1 Dopamine Receptor: qHTS. potentiation, % at 10 µM. AID 504651, 2011. actives 0.036% (n = 360,000). D(1A) dopamine receptor (Homo sapiens), P21728. HEK293 TREx D1 cells, calcium flux, dopamine EC20 potentiation; in the data active = potentiation above about 30%; also: 0% is about no effect
The depositor's hits bear a star. Rule as the data show it, unless noted: active = activation above about 30%; inactive = the rest.

CC(C)Oc1ccc(/C=C(/NC(=O)c2ccccc2)C(=O)NC(Cc2ccccc2)C(=O)O)cc1 (configuration not stated) was read as TRHR PAM -3, D1 ag 2, D1 antag -5 and TRHR ag 0.
COc1ccc(CCC(=O)N2CCCc3ccccc32)cc1 was read as TRHR PAM 12, D1 ag -2, D1 antag -37*, TRHR ag 0 and D1 PAM -2.
`Cc1c(CNC2CCC(C)CC2)c(C(=O)O)c(C)n1Cc1ccccc1F` (configuration not stated) gave TRHR PAM 13, D1 ag -2, D1 antag -49*, TRHR ag 1 and D1 PAM -3.
`COc1ccc(CNC(=O)C/C(C)=N/NC(=O)c2cnccn2)cc1` gave TRHR PAM 0, D1 ag 35*, D1 antag 8, TRHR ag 3 and D1 PAM 9.
For CN(CCC1CCOCC1)C(=O)CC1C(=O)NCCN1Cc1c(F)cccc1Cl (configuration not stated) the results were TRHR PAM -1, D1 ag 11, D1 antag -52*, TRHR ag 1 and D1 PAM -3.
Screening CC(C)Cn1c(/C=C/c2ccccc2)nc2ccccc21 returned TRHR PAM -1, D1 ag 6, D1 antag 8, TRHR ag -1 and D1 PAM -3.
O=C(O)CCNC(=O)CCCn1nnc2ccccc2c1=O was read as TRHR PAM -1, D1 ag 1, D1 antag -43*, TRHR ag 0 and D1 PAM -1.
For Cc1ccc(N(CC(=O)N/N=C/c2cc(C)n(-c3ccccc3C)c2C)S(C)(=O)=O)cc1 the results were TRHR PAM 33*, D1 ag 0, D1 antag -30*, TRHR ag 1 and D1 PAM -9.
For CC1(c2ccc(OC(F)F)cc2)NC(=O)N(CC(=O)c2ccc3c(c2)OCO3)C1=O (configuration not stated) the results were TRHR PAM -11, D1 ag 47*, D1 antag -43*, TRHR ag 8 and D1 PAM 0.
For Cc1cc(C(=O)CSc2n[nH]c(N)n2)c(C)n1-c1ccc2c(c1)OCO2 the results were TRHR PAM 2, D1 ag 1, D1 antag -40*, TRHR ag 0 and D1 PAM 0.
For COC(=O)CNC(=O)CSc1nc2c(sc(=S)n2-c2ccccc2)c(=O)[nH]1 the results were TRHR PAM -27, D1 ag 1, D1 antag -37*, TRHR ag 0 and D1 PAM -6.
Screening COc1ccc(-c2ccc(C3C(C#N)=C(N)Oc4n[nH]c(C)c43)o2)cc1 (configuration not stated) returned TRHR PAM -4, D1 ag 32*, D1 antag -33*, TRHR ag 9 and D1 PAM -7.
For CCN(Cc1ccccc1)Cc1c(O)ccc2oc(C)c(C(=O)Nc3ccccc3C)c12 the results were TRHR PAM 0, D1 ag -2, D1 antag 12, TRHR ag 0 and D1 PAM 2.
Screening CCSc1ncc(Cl)c(C(=O)Nc2ccc(S(=O)(=O)N(C)c3ccccc3)cc2)n1 returned TRHR PAM -3, D1 ag 8, D1 antag 2, TRHR ag 1 and D1 PAM 0.
Cn1cnc(S(=O)(=O)N2CCCC(C(=O)NCc3ccc(F)cc3)C2)c1 (configuration not stated) was read as TRHR PAM -10, D1 ag 0, D1 antag 5, TRHR ag 0 and D1 PAM 0.
Screening CCC1(c2ccccc2)NC(=O)N(CC(=O)N(CC(=O)Nc2ccccc2C(F)(F)F)Cc2ccco2)C1=O (configuration not stated) returned TRHR PAM 4, D1 ag 44*, D1 antag -13, TRHR ag -1 and D1 PAM 1.
Cc1ccc(OCCn2cc(C=O)c3ccccc32)cc1 was read as TRHR PAM 0, D1 ag 7, D1 antag -34*, TRHR ag 0 and D1 PAM -4.
CCOc1ccc2nc(NC(=O)c3nc(SC(C)C)ncc3Cl)sc2c1 was read as TRHR PAM -1, D1 ag 2, D1 antag 4, TRHR ag 2 and D1 PAM 5.
CC1OC23CCCCC2C(C#N)(C(=N)O3)C1(C#N)C#N (configuration not stated) was read as TRHR PAM 3, D1 ag -1, D1 antag -43*, TRHR ag 1 and D1 PAM -4.
CCOC(=O)c1c(/N=C/C2=C(O)CCCC2=O)sc(C)c1C was read as TRHR PAM -12, D1 ag -1, D1 antag -22, TRHR ag -2 and D1 PAM 5.
C[C@@H]1CN(C(=O)c2ccc(OC3CCN(S(=O)(=O)N(C)C)CC3)cc2)C[C@H](C)O1 was read as TRHR PAM 5, D1 ag 3, D1 antag -30*, TRHR ag 0 and D1 PAM 2.
C=CCn1c(SCC(=O)N2CCCCCC2)nc2ccccc2c1=O was read as TRHR PAM 7, D1 ag 1, D1 antag -32*, TRHR ag 0 and D1 PAM -4.
Screening Cc1nn(C)c2c1c(C(F)(F)F)cc(=O)n2C(C)C(=O)NCc1ccccc1 (configuration not stated) returned TRHR PAM -6, D1 ag 3, D1 antag 13, TRHR ag 0 and D1 PAM 2.
`O=[N+]([O-])c1ccc(-c2ccc(/C=N/Nc3nc(N4CCCC4)nc(N4CCCC4)n3)o2)cc1` gave TRHR PAM -7, D1 ag 76*, D1 antag 18, TRHR ag 18 and D1 PAM -2.
For COc1cccc(CC(=O)OCC(=O)NC(Cc2ccccc2)C(C)=O)c1 (configuration not stated) the results were TRHR PAM -2, D1 ag 4, D1 antag -13, TRHR ag -1 and D1 PAM 0.
Screening COc1ccc(/C=C(\C#N)C(=O)NCc2ccccc2)cc1O returned TRHR PAM 7, D1 ag 3, D1 antag -5 and TRHR ag 0.
Screening Cc1nc(-c2ccc([S+](=O)([O-])N3CCN([S+](=O)([O-])c4c(F)cccc4F)CC3)s2)cs1 returned TRHR PAM 4, D1 ag 1, D1 antag 15, TRHR ag 0 and D1 PAM -8.
Cc1ccc(-n2ncc3c(N4CCCCCC4)ncnc32)cc1 was read as TRHR PAM -3, D1 ag -4, D1 antag -22, TRHR ag 0 and D1 PAM -2.

Bioassay records as filed in PubChem BioAssay.
